The supplement of paper PMC7184167
Counter-ions that a name gives are not always drawn.

These compounds were tested on replication-induced senescent mouse newborn dermal fibroblasts (NBF) (assay: relative cell viability of senescent cells (fraction); higher = less killing of senescent cells). Details: 1 µM; 3 days.
Description: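 Replication-induced senescent newborn mouse skin fibroblasts (NBFs) in 24-well plates were treated with a Selleck FDA-approved drug library at 1 µM for 3 days.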
`NS(=O)(=O)c1cc2c(cc1Cl)NCNS2(=O)=O` [Hydrochlorothiazide] gave a relative cell viability of 1.07.
`CN(C)CCc1c[nH]c2ccc(C[C@H]3COC(=O)N3)cc12` [Zolmitriptan] was tested, and the relative cell viability was 0.999.
Compound `COC(=O)C1=C(C)NC(C)=C(C(=O)OC(C)C)C1c1cccc2nonc12` (stereo not given) [Isradipine] has a relative cell viability of 0.977.
For `CCOC(=O)c1ccc(C#Cc2ccc3c(c2)C(C)(C)CCS3)nc1` [Tazarotene], the relative cell viability was 1.23.
With `CC(=O)N[C@@H](CS)C(=O)O` [Acetylcysteine] the relative cell viability was 0.834.
Compound `c1ccc(-c2ccc(C(c3ccccc3)n3ccnc3)cc2)cc1` (stereo not given) [Bifonazole] has a relative cell viability of 0.877.
`Nc1ncn([C@H]2C[C@H](O)[C@@H](CO)O2)c(=O)n1` [Decitabine] was tested, and the relative cell viability was 0.211.
Compound `CN1CCN(CCOc2cc(OC3CCOCC3)c3c(Nc4c(Cl)ccc5c4OCO5)ncnc3c2)CC1` [Saracatinib (AZD0530)] has a relative cell viability of 0.626.
With `CC(=O)Oc1ccccc1C(=O)Nc1ncc([N+](=O)[O-])s1` [Nitazoxanide] the relative cell viability was 0.698.
Compound `Clc1ccc(C(c2ccccc2Cl)C(Cl)Cl)cc1` (stereo not given) [Mitotane] has a relative cell viability of 1.16.
`COc1c(N2C[C@@H]3CCCN[C@@H]3C2)c(F)cc2c(=O)c(C(=O)O)cn(C3CC3)c12` [Moxifloxacin HCl] gave a relative cell viability of 1.03.
With `O=C1[C@H](CC[C@H](O)c2ccc(F)cc2)[C@@H](c2ccc(O)cc2)N1c1ccc(F)cc1` [Ezetimibe] the relative cell viability was 0.901.
With `CCCc1nn(C)c2c(=O)[nH]c(-c3cc(S(=O)(=O)N4CCN(C)CC4)ccc3OCC)nc12` [Sildenafil Citrate] the relative cell viability was 0.891.
Work on `Cc1ccc(C(=O)Nc2ccc(CN3CCN(C)CC3)c(C(F)(F)F)c2)cc1C#Cc1cnc2cccnn12` yielded a relative cell viability of 0.964.
`CC1=C(/C=C/C(C)=C/C=C/C(C)=C/C(=O)O)C(C)(C)CCC1` [Tretinoin] was tested, and the relative cell viability was 0.466.
`NS(=O)(=O)c1cc2c(cc1Cl)N=CNS2(=O)=O` [Chlorothiazide] was tested, and the relative cell viability was 0.952.
`COc1cc2ncnc(Nc3ccc(F)c(Cl)c3)c2cc1OCCCN1CCOCC1` [Gefitinib (ZD1839)] was tested, and the relative cell viability was 1.01.
`CCCCCCCCCCC[C@@H](C[C@@H]1OC(=O)[C@H]1CCCCCC)OC(=O)[C@H](CC(C)C)NC=O` [Orlistat] was tested, and the relative cell viability was 0.998.
For `COCC[n+]1c2c(n(Cc3cnccn3)c1C)C(=O)c1ccccc1C2=O` [YM155 (Sepantronium Bromide)], the relative cell viability was 0.187.
With `Nc1nc2c(ncn2COC(CO)CO)c(=O)[nH]1` [Ganciclovir] the relative cell viability was 0.995.
For `CO[C@H]1/C=C/O[C@@]2(C)Oc3c(C)c(O)c4c(O)c(c(/C=N/N5CCN(C)CC5)c(O)c4c3C2=O)NC(=O)/C(C)=C\C=C\[C@H](C)[C@H](O)[C@@H](C)[C@@H](O)[C@@H](C)[C@H](OC(C)=O)[C@@H]1C` [Rifampin], the relative cell viability was 1.11.
With `CN1CC(=O)N2[C@H](c3ccc4c(c3)OCO4)c3[nH]c4ccccc4c3C[C@@H]2C1=O` [Tadalafil] the relative cell viability was 0.318.
In the case of `CNC(=O)c1ccccc1Sc1ccc2c(/C=C/c3ccccn3)n[nH]c2c1` [Axitinib], the relative cell viability is reported as 0.908.
Work on `C[C@@](Cc1ccc(O)c(O)c1)(NN)C(=O)O` [Carbidopa] yielded a relative cell viability of 1.05.
`C[C@]1(c2nc3c(C(N)=O)cccc3[nH]2)CCCN1` [Veliparib (ABT-888)] was tested, and the relative cell viability was 0.885.
For `Cn1cnc2c(F)c(Nc3ccc(Br)cc3Cl)c(C(=O)NOCCO)cc21` [Selumetinib (AZD6244)], the relative cell viability was 0.897.
`CNC(=O)c1cc(Oc2ccc(NC(=O)Nc3ccc(Cl)c(C(F)(F)F)c3)cc2)ccn1` [Sorafenib Tosylate] showed a relative cell viability of 0.528.
`Cn1c(=O)c2nc[nH]c2n(C)c1=O` [Theophylline] gave a relative cell viability of 0.828.
In the case of `CCN(CC)CC#CCOC(=O)C(O)(c1ccccc1)C1CCCCC1` (stereo not given) [Oxybutynin], the relative cell viability is reported as 0.938.
Compound `CC1Cc2ccccc2N1NC(=O)c1ccc(Cl)c(S(N)(=O)=O)c1` (stereo not given) [Indapamide] has a relative cell viability of 0.965.
With `NC(=O)c1cnccn1` [Pyrazinamide] the relative cell viability was 1.17.
With `O=S(=O)(c1cccc2cnccc12)N1CCCNCC1` [Fasudil (HA-1077) HCl] the relative cell viability was 1.14.
With `CNS(=O)(=O)CCc1ccc2[nH]cc(C3CCN(C)CC3)c2c1` [Naratriptan HCl] the relative cell viability was 1.14.
`O=C1CCC(N2C(=O)c3ccccc3C2=O)C(=O)N1` (stereo not given) [Thalidomide] gave a relative cell viability of 0.296.
With `CCOC(=O)C1=C(C)NC(C)=C(C(=O)OC)C1c1cccc(Cl)c1Cl` (stereo not given) [Felodipine] the relative cell viability was 1.
Compound `CC(C(=O)O)c1ccc(C(=O)c2cccs2)cc1` (stereo not given) [Suprofen] has a relative cell viability of 0.929.
Compound `COc1cc(C(=O)NS(=O)(=O)c2ccccc2C)ccc1Cc1cn(C)c2ccc(NC(=O)OC3CCCC3)cc12` [Zafirlukast] has a relative cell viability of 0.957.
`Oc1ncnc2[nH]ncc12` [Allopurinol] was tested, and the relative cell viability was 0.796.
In the case of `CC(C)Cc1ccc(C(C)C(=O)O)cc1` (stereo not given) [Ibuprofen], the relative cell viability is reported as 0.765.
Work on `COc1cccc2c1C(=O)c1c(O)c3c(c(O)c1C2=O)CC(O)(C(=O)CO)CC3OC1CC(N)C(O)C(C)O1` (stereo not given) [Doxorubicin (Adriamycin) HCl] yielded a relative cell viability of 0.957.
